SMILES strings stand for the structures. Among all 48,000 compounds or so, about 13,000 (27%) showed an effect of 50% or more. The list shows a part of the results.

The assay has as its system Wolbachia pipientis. Briefly: Anti-Wolbachia Cell-Based Screen. In kind it is functional. Details: scale not given: in the data most compounds retested in dose-response had high values. The settings on record: 5 µM.
On to `CN(C(=O)c1ccc[nH]1)C1CCC(NC(=O)OC(C)(C)C)CC1` (stereo not given), for which the “Percent Effect” value amounted to -42.92%. Regarding `CCN(CCNC(=O)C1CCN(C(C)=O)CC1)c1ccccc1C`, the “Percent Effect” value is on record as -4.01%.

On to `CCN1CCCC(O)(CNCc2ccccc2F)C1` (stereo not given), for which the “Percent Effect” value is given as 5.055%. Take `O=C1OCCCN1Cc1nc(-c2ccncc2)no1`: the “Percent Effect” value is on record as 8.814%.

As for `CC(C)COC(C)C(=O)NCc1ccccc1Cn1ccnc1` (stereo not given), the “Percent Effect” value turned out to be -1.115%. Regarding `CC(C)C(=O)N1CCC(NCc2c(C(C)C)nn(C)c2N(C)C)CC1`, the “Percent Effect” value was -18.23%. As to `CC(=O)N1CCCN(C2CCCCc3ccccc32)CC1` (stereo not given), the “Percent Effect” value is 16.59%. For `CN1CCN(C(=O)Cn2nc(C(F)(F)F)c(Br)c2C2CC2)CC1`, the “Percent Effect” value is reported as 120.3%.

In the case of `CN1CC2(CCN(C(=O)CCCOCc3ccccc3)C2)OC1=O` (stereo not given), the “Percent Effect” value is 107.9%. The same measure for `CN1C(=O)[C@H]2CC[C@@H]1CN(c1ncnc3ccsc13)C2`: 78.97%; for `C=C1C(C)(C)[C@H]2CC[C@]1(C(=O)N1CCC(n3cc(CO)nn3)CC1)C2`: 93.63%; for `Cn1cc(C2CCCN2c2ncnc3[nH]ccc23)cn1` (stereo not given): -13.62%. On to `CC(=O)N1CCC2(CC1)[C@@H]1CN(Cc3cccnc3)C[C@@H]1C(=O)N2C`, for which the “Percent Effect” value is -30.73%. Take `CC(C)[C@H](NC(=O)NC1CCS(=O)(=O)C1)C(=O)Nc1cccnc1` (stereo not given in full): the “Percent Effect” value is listed as 9.774%.

With `Cc1nc(CN2CCc3cc(C(=O)O)c(N(C)C)nc3CC2)cs1.O=C(O)C(F)(F)F.O=C(O)C(F)(F)F`, the “Percent Effect” value was determined as 99.11%. `CN(C)C(C(=O)NCC1(O)CCCCC1)c1cccc(F)c1` (stereo not given): the “Percent Effect” value is reported as 11.81%. With `CC(c1ccon1)N(C)S(=O)(=O)NCc1ccccc1` (stereo not given), the “Percent Effect” value is 110%. For the compound `Cc1cc(-c2ccnn2C)nc(C2CCCN(S(C)(=O)=O)C2)n1` (stereo not given), the “Percent Effect” value was 122.2%.

As for `CCOCc1ccc(CNC2=NCCCN2)cc1.I`, the “Percent Effect” value is given as 0.3337%.

With `CSC(C)C(=O)NS(=O)(=O)CCc1ccccc1` (stereo not given), the “Percent Effect” value is -7.68%. On to `FC(F)(F)Cc1noc(CN2CCCC2c2noc(C3CC3)n2)n1` (stereo not given), for which the “Percent Effect” value was 0.1706%. For `CC1CN(C(=O)C2(c3cccc(F)c3)CCOCC2)CCO1` (stereo not given), the “Percent Effect” value was -11.59%.

As to `O=C(CN(Cc1cccs1)C1CCS(=O)(=O)C1)NC1CCCCC1` (stereo not given), the “Percent Effect” value is recorded as 14.98%. As for `OCCNc1cc(-c2ccncc2)ncn1`, the “Percent Effect” value was 123.3%. With `CCN(CC)C(=O)NC(C)c1ccc(Oc2cccnc2)c(F)c1` (stereo not given), the “Percent Effect” value is given as 111%.

With `COCCN1CCCC2(CCN(c3cccc(C(F)(F)F)n3)C2)C1=O` (stereo not given), the “Percent Effect” value is reported as -1.331%. `CC(NC(=O)CSCC#N)c1cccc(NC(=O)c2ccccc2)c1` (stereo not given): the “Percent Effect” value is given as 1.227%. Turning to `Cc1nc2c(c(NC3CC3)n1)CCN(C(=O)CCO)CC2.O=C(O)C(F)(F)F`, the “Percent Effect” value is given as -1.283%. In the case of `c1ccc(CN(Cc2cccc3cnccc23)CC2CCCO2)nc1` (stereo not given) it was 15.94%; in that of `COc1cccc(OC)c1C(=O)N1C[C@@H](CN(C)C)[C@@H](CO)C1`, -5.352%. With `C[C@@H]1CN(C(=O)CSc2nncn2C)C[C@@]1(O)C1CC1`, the “Percent Effect” value is recorded as -9.811%. The same measure for `N#Cc1cccc(Cl)c1NCCc1n[nH]c(=O)[nH]1`: -15.54%; for `Cc1nc(N(C)C)nc(NCCc2cnccn2)c1C`: 98.55%. For the compound `Cc1ccc(CN2CCCC(c3cncc(C)n3)C2)cn1` (stereo not given), the “Percent Effect” value is on record as 118.4%. Take `O=C(c1ccc2c(c1)CCO2)N1CCN(c2ccc(Cl)cn2)CC1`: the “Percent Effect” value amounted to 6.232%.

As to `CCC(=O)N1CC[C@@H]2[C@H](CC1)N(Cc1cccc(C)n1)CCS2(=O)=O.O=C(O)C(F)(F)F`, the “Percent Effect” value is recorded as -0.9694%. The same measure for `Cc1noc([C@@]23CCO[C@@H]2CCN(C(=O)c2cc(C)[nH]c2C)C3)n1`: 12.25%. Consider `O=C(c1ccc(=O)[nH]c1)N1CCC(Oc2cccc(C(F)(F)F)c2)CC1`, for which the “Percent Effect” value came to -22.64%. In the case of `Cc1ccc2oc(=O)n(CCC(=O)N3CCCC4(CNC(=O)O4)C3)c2c1` (stereo not given) it was -2.854%. On to `N#Cc1ccnc(N2CCN(C3CCOC3=O)CC2)c1` (stereo not given), for which the “Percent Effect” value was -3.021%. In the case of `O=C(O)C(F)(F)F.O=C(c1ccccc1)N1C[C@H]2CCC[C@@]2(COCc2ccncc2)C1`, the “Percent Effect” value is given as 12.44%.

For the compound `CC(C)(C)C(=O)N1CCCC1c1ccc(C(=O)N2CCOCC2)s1` (stereo not given), the “Percent Effect” value is on record as -16.89%.

As to `O=C1COC2(CCN(C(=O)c3cnccn3)CC2)CN1CC1CC1`, the “Percent Effect” value is recorded as -3.882%.

Regarding `Cc1cc(CN(C)CC2(O)CCCN(CCC3CCCCC3)C2=O)no1` (stereo not given), the “Percent Effect” value worked out at -6.768%. As for `CSc1ccccc1C(=O)Nc1ccc(OC2CCN(C)CC2)cc1`, the “Percent Effect” value is reported as 4.435%. Turning to `Cc1nccn1Cc1cccc(CNC(=O)c2ccn(C)c(=O)c2)c1`, the “Percent Effect” value was 4.832%. For the compound `O=C(c1cccnc1-n1cncn1)N1CCN(CC2CC2)CC1`, the “Percent Effect” value is reported as -14.6%. In the case of `CSc1nccc(NCc2cc3n(n2)CCCN(C(=O)C2CCC2)C3)n1` it was 104.3%. As for `CC(=O)c1ccc(S(=O)(=O)N2CCOC(Cn3ccnc3)C2)cc1` (stereo not given), the “Percent Effect” value came out at 80.08%.

`CSCC(=O)Nc1ncc(I)cc1C`: the “Percent Effect” value is -3.012%. In the case of `CN(CC(O)CO)c1nc(-c2cccnc2)nc2c1CCNC2` (stereo not given) it was 5.807%; in that of `COc1nc2c(cc1C(=O)NCc1nc(CSC)no1)CCC2`, -10.56%.

In the case of `CCOCC(=O)N1C[C@@H](O)[C@H](NC(C)=O)C1`, the “Percent Effect” value is given as 181%. The same measure for `Fc1ccc2c(c1)C(NCc1nnc3n1CCCCC3)CCCO2` (stereo not given): -5.807%; for `COc1ccccc1CN1CCC(O)(Cn2ccc3ncccc32)CC1`: 82.78%; for `CC(C)COC1CC2(CCN(C(=O)Cc3ccccn3)CC2)C1.O=C(O)C(F)(F)F`: -2.519%. Turning to `CCOCC(=O)N1CCCn2c(nnc2Cn2cccc2)C1`, the “Percent Effect” value was found to be 93.36%. As to `O=C(O)C(F)(F)F.O=C(O)C(F)(F)F.c1ccc(OCc2nnc3n2CCN(CC2CCOCC2)C3)nc1`, the “Percent Effect” value was 15.11%.

Turning to `CCOc1cc(CNC(=O)c2cc(-c3ccccn3)no2)ccn1`, the “Percent Effect” value was -5.804%.

For `O=C(CCn1ccc2cc(Br)ccc21)/N=c1\[nH]nc(C2CCCO2)s1` (stereo not given), the “Percent Effect” value was found to be 98.02%. Take `O=C(O)c1cc(-c2cccnc2)cc(S(=O)(=O)NCc2ccccn2)c1`: the “Percent Effect” value is -2.76%. The same measure for `Cc1nc(CN2CCC(N(C)Cc3nnc(C4CC4)n3C)C2)cs1` (stereo not given): 109.7%; for `FC(F)c1nnc2ccc(N3CCC4(CCCCC4)C3)nn12`: -13.07%; for `CS(=O)(=O)c1ccccc1C(=O)NCC1Cc2ccccc2O1` (stereo not given): -10.07%. On to `Cc1cnn(CC2CCCCN2Cc2nc(-c3ccoc3)no2)c1` (stereo not given), for which the “Percent Effect” value was 6.468%. Regarding `Clc1cccc(N2CCC(NCc3ncc[nH]3)C2)c1` (stereo not given), the “Percent Effect” value is -6.784%. In the case of `CNC(=O)[C@@H]1C[C@@H](N)CN1C1CCN(Cc2ccccn2)CC1`, the “Percent Effect” value is -2.984%. `c1ccc(OCCN2CCCC(c3noc(C4CC4)n3)C2)cc1` (stereo not given): the “Percent Effect” value is -2.8%. Take `N#Cc1cccc(NC2CC(=O)N(CCCc3ccccc3)C2)n1` (stereo not given): the “Percent Effect” value is listed as -4.151%. In the case of `Cc1cccc(-c2nc(C)nn2CC(=O)NC(C)C2CC2)c1` (stereo not given) it was 96.27%; in that of `O=C(O)C(F)(F)F.O=C(O)C(F)(F)F.c1ccc(CN2CCC3(CC2)CCN(c2ccccn2)C3)nc1`, 79.01%. In the case of `CCc1nnsc1C(=O)N1CCCN(Cc2cnn(C)c2)CC1`, the “Percent Effect” value is reported as 1.125%. `O=C(Nc1cnccn1)[C@@H]1CC[C@@H]2[C@@H](CCN2Cc2nccs2)O1.O=C(O)C(F)(F)F`: the “Percent Effect” value is 114.9%.

Take `Cc1noc(C)c1CNC(=O)NCCOc1ccc(F)cc1F`: the “Percent Effect” value is -6.419%. As for `Cc1cc(NC(=O)CN2CCCC(Cn3cncn3)C2)no1` (stereo not given), the “Percent Effect” value is -8.5%. `COCCN(C)C[C@@H]1CN(C(=O)c2ccc(C)cc2)C[C@@H]1CO`: the “Percent Effect” value is 166.3%. As for `Cc1nn(C)cc1-c1ccnc(N2CCSCC2)n1`, the “Percent Effect” value was -11.35%.

Turning to `CCc1[nH]ncc1C(=O)N1CCCN(Cc2cnn(C)c2)CC1`, the “Percent Effect” value was -4.439%. Turning to `Cc1nn(C)cc1CNCc1ccc(N(C)C)cc1`, the “Percent Effect” value amounted to 119.7%.

Consider `Cc1cc(Cl)ccc1C(=O)N1C[C@H](C2CC2)[C@@H](N)C1`, for which the “Percent Effect” value is -41.17%. The same measure for `CSc1ncccc1C(=O)N(C)C(C)Cc1ccccn1` (stereo not given): 1.339%.

With `CO[C@H]1CC[C@H]2[C@H]1OCCN2Cc1ccc(F)cc1.O=C(O)C(F)(F)F`, the “Percent Effect” value is 91.7%. The same measure for `O=C(O)C1(n2ccc(-c3ccco3)n2)CCN(Cc2cccnc2)CC1`: 100.5%; for `O=C(c1ccccc1F)N1CC(c2nc(-c3ccc[nH]c3=O)no2)C1`: 1.982%; for `CC(C)Nc1cccc(C(=O)NCC(O)c2cccc(F)c2)c1` (stereo not given): -13.04%. For the compound `CCn1cnnc1C1CCN(C(=O)CC(C)n2cccc2)CC1` (stereo not given), the “Percent Effect” value is -3.98%. For `O=C(NCC1CCN(CCc2ccccc2)C1)c1c(F)cccc1F` (stereo not given), the “Percent Effect” value is -12.95%.

With `Cc1cc(C)c2nc(CNC3CCNC3=O)cc(O)c2c1` (stereo not given), the “Percent Effect” value was -8.98%.

For `COCCN1CCCC(O)(CN2CCN(c3ncccc3C)CC2)C1=O` (stereo not given), the “Percent Effect” value is given as -16.41%. The same measure for `CCOCCn1c(=O)[nH]c2cc(C(=O)N(C)Cc3cnn(C)c3)ccc21`: 6.487%; for `Cc1ccc(CN2CCc3c(C(=O)N(C)C)n[nH]c3C2)o1`: -11.98%; for `CCCS(=O)(=O)N1C[C@@H]2CN(Cc3cnn(C)c3)CCO[C@@H]2C1.O=C(O)C(F)(F)F`: -20.93%. Regarding `CC(c1ccccc1)N1CCC(NC(=O)CCc2ccsc2)CC1` (stereo not given), the “Percent Effect” value was 5.953%. In the case of `CC(C)Cc1ccc(S(=O)(=O)NCCCN2CCNC(=O)C2)cc1`, the “Percent Effect” value is recorded as 7.437%.

For the compound `Cc1occc1C(=O)N1CCCC1c1ccc(C(=O)N2CCOCC2)s1` (stereo not given), the “Percent Effect” value is 1.721%. Consider `CCc1cc(CNC(=O)N2Cc3ccccc3N(C)CC2C)on1` (stereo not given), for which the “Percent Effect” value was 12.48%. For `O=C(CN1CCN(c2ccc3nncn3n2)CC1)NC1CCCCC1`, the “Percent Effect” value turned out to be 14.04%. Consider `Cc1cccc(S(=O)(=O)NC(=O)CN(C)Cc2ccccc2)c1`, for which the “Percent Effect” value is -8.063%. In the case of `Cn1ccnc1C(O)c1ccccc1N1CCN(Cc2cccs2)CC1` (stereo not given) it was 123.9%; in that of `Cn1cc(CN2CCCn3cnc(CN4CCCC4=O)c3C2)cn1`, -11.95%.

For the origin of these results see ChEMBL document CHEMBL3988442, “University of Dundee, Small-Polar-MMV Screening Library” (2021).
